Source: PubChem BioAssay (EPA / NIEHS)
The source made the active and inactive calls. How the source made its calls: active means hit-call score of the fitted dose curve at least 0.9, where 1 is the maximum; inactive means score below 0.9.

Columns and labels:
[1] = read-out: Tumor necrosis factor receptor superfamily member 6 (Homo sapiens) (UniProt P25445); assay: LTEA_HepaRG_FAS: Life Technologies and Expression Analysis (LTEA) Assay for Fas cell surface death receptor (FAS) using HepaRG (AID 2283447); conditions: mRNA level, 48 h; actives raise or lower the signal
Method in brief: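 FAS transcript level was measured by TaqMan qRT-PCR against three housekeeping genes after 48 h chemical exposure. Cells were HepaRG, 0.5% DMSO vehicle, with a top concentration of 100 uM and half-log dilutions over eight points, in duplicate.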

[2] = read-out: Fatty acid synthase (Homo sapiens) (UniProt P49327); assay: LTEA_HepaRG_FASN: Life Technologies and Expression Analysis (LTEA) Assay for Fatty Acid Synthase (FASN) using HepaRG (AID 2283448); conditions: mRNA level, 48 h; actives raise or lower the signal;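 on AC50: differentiated human HepaRG liver cells in serum-free induction medium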
Method in brief: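 Differentiated HepaRG cells in serum-free induction medium exposed 48 h in duplicate to eight half-log concentrations, top 100 uM, 0.5% DMSO. FASN mRNA by qRT-PCR normalised to ACTB, GAPDH, POLR2A; bidirectional fit versus DMSO.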

[3] = read-out: Cyclin D2 (CCND2), CCND2 (gene 894); assay: LTEA_HepaRG_CCND2: Life Technologies and Expression Analysis (LTEA) Assay for Cyclin D2 (CCND2) using HepaRG (AID 2283449); conditions: mRNA level, 48 h; actives raise or lower the signal
Method in brief: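 Read-out is CCND2 mRNA level measured by qRT-PCR in human HepaRG liver cells and normalised to three housekeeping genes. Chemicals were applied for 48 h at up to 100 uM, with gain or loss fitted relative to 0.5% DMSO.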

[4] = read-out: Cyclin Dependent Kinase Inhibitor 1A (CDKN1A), CDKN1A (gene 1026); assay: LTEA_HepaRG_CDKN1A: Life Technologies and Expression Analysis (LTEA) Assay for Cyclin Dependent Kinase Inhibitor 1A (CDKN1A) using HepaRG (AID 2283450); conditions: mRNA level, 48 h; actives raise or lower the signal
Method in brief: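 Read-out is CDKN1A mRNA by TaqMan qRT-PCR, normalized to three housekeeping genes and fitted in both directions against the DMSO baseline. Human HepaRG cells were treated 48 h with test chemicals up to 100 uM in half-log steps, 0.5% DMSO.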

[5] = CEETOX_H295R_CORTIC: CeeTox H295R High-throughput Steroidogenesis Assay for Corticosterone (CORTIC) (AID 2283437); conditions: actives raise or lower the signal;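 further: corticosterone secreted into medium quantified by mass spectrometry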
Method in brief: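 Corticosterone secreted into medium is measured by reverse-phase HPLC with tandem MS following liquid-liquid extraction. Cells are forskolin-stimulated (10 uM, 48 h) before 48 h test exposure; activity fitted in both directions against DMSO.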

[6] = CEETOX_H295R_CORTISOL: CeeTox H295R High-throughput Steroidogenesis Assay for Cortisol (AID 2283438); conditions: actives raise or lower the signal;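 further: cortisol secreted into medium quantified by LC-MS/MS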
Method in brief: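 Forskolin-primed H295R cells (10 uM, 48 h) treated 48 h with test chemical in 0.1% DMSO. Cortisol in medium quantified by MTBE extraction and HPLC-MS/MS; bidirectional fit vs DMSO, MTT viability in same wells.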

[7] = CEETOX_H295R_DOC: CeeTox H295R High-throughput Steroidogenesis Assay for DOC (AID 2283439); conditions: actives raise or lower the signal
Method in brief: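 H295R cells prestimulated 48 h with 10 uM forskolin, then exposed 48 h to test chemical (0.1% DMSO final). Medium 11-deoxycorticosterone measured by HPLC-MS/MS after MTBE extraction; bidirectional fit vs DMSO, viability checked by MTT in same wells.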

[8] = CEETOX_H295R_ESTRADIOL: CeeTox H295R High-throughput Steroidogenesis Assay for Estradiol (AID 2283440); conditions: actives raise or lower the signal;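 further: estradiol secreted into medium quantified by LC-MS/MS after dansyl derivatisation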
Method in brief: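 Estradiol secreted into the medium was measured by tandem mass spectrometry after liquid-liquid extraction and dansylation. Human H295R cells had been forskolin-primed (10 uM, 48 h) before a 48 h chemical exposure with 0.1% DMSO.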

[9] = CEETOX_H295R_ESTRONE: CeeTox H295R High-throughput Steroidogenesis Assay for Estrone (AID 2283441); conditions: actives raise or lower the signal;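 further: estrone secreted into medium measured by LC-MS/MS after dansyl derivatization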
Method in brief: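 H295R cells prestimulated 48 h with 10 uM forskolin, then exposed 48 h to chemicals in 0.1% DMSO final; estrone in medium extracted with MTBE, dansyl-derivatized, quantified by HPLC-MS/MS; bidirectional fitting versus DMSO, viability by MTT.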

[10] = CEETOX_H295R_PROG: CeeTox H295R High-throughput Steroidogenesis Assay for Progesterone (PROG) (AID 2283442); conditions: actives raise or lower the signal;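 on AC50: human H295R adrenal cells primed with 10 µM forskolin before dosing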
Method in brief: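 Steps: seed H295R cells and let them adhere overnight; prime 48 h with 10 uM forskolin; dose with compound in DMSO at 0.1% final for 48 h; extract medium steroids with MTBE; measure progesterone by LC-MS/MS. MTT viability was run in the same wells.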

Measured: AC50

Chain of Fatty acid synthase (Homo sapiens) (P49327 whole entry, looked up): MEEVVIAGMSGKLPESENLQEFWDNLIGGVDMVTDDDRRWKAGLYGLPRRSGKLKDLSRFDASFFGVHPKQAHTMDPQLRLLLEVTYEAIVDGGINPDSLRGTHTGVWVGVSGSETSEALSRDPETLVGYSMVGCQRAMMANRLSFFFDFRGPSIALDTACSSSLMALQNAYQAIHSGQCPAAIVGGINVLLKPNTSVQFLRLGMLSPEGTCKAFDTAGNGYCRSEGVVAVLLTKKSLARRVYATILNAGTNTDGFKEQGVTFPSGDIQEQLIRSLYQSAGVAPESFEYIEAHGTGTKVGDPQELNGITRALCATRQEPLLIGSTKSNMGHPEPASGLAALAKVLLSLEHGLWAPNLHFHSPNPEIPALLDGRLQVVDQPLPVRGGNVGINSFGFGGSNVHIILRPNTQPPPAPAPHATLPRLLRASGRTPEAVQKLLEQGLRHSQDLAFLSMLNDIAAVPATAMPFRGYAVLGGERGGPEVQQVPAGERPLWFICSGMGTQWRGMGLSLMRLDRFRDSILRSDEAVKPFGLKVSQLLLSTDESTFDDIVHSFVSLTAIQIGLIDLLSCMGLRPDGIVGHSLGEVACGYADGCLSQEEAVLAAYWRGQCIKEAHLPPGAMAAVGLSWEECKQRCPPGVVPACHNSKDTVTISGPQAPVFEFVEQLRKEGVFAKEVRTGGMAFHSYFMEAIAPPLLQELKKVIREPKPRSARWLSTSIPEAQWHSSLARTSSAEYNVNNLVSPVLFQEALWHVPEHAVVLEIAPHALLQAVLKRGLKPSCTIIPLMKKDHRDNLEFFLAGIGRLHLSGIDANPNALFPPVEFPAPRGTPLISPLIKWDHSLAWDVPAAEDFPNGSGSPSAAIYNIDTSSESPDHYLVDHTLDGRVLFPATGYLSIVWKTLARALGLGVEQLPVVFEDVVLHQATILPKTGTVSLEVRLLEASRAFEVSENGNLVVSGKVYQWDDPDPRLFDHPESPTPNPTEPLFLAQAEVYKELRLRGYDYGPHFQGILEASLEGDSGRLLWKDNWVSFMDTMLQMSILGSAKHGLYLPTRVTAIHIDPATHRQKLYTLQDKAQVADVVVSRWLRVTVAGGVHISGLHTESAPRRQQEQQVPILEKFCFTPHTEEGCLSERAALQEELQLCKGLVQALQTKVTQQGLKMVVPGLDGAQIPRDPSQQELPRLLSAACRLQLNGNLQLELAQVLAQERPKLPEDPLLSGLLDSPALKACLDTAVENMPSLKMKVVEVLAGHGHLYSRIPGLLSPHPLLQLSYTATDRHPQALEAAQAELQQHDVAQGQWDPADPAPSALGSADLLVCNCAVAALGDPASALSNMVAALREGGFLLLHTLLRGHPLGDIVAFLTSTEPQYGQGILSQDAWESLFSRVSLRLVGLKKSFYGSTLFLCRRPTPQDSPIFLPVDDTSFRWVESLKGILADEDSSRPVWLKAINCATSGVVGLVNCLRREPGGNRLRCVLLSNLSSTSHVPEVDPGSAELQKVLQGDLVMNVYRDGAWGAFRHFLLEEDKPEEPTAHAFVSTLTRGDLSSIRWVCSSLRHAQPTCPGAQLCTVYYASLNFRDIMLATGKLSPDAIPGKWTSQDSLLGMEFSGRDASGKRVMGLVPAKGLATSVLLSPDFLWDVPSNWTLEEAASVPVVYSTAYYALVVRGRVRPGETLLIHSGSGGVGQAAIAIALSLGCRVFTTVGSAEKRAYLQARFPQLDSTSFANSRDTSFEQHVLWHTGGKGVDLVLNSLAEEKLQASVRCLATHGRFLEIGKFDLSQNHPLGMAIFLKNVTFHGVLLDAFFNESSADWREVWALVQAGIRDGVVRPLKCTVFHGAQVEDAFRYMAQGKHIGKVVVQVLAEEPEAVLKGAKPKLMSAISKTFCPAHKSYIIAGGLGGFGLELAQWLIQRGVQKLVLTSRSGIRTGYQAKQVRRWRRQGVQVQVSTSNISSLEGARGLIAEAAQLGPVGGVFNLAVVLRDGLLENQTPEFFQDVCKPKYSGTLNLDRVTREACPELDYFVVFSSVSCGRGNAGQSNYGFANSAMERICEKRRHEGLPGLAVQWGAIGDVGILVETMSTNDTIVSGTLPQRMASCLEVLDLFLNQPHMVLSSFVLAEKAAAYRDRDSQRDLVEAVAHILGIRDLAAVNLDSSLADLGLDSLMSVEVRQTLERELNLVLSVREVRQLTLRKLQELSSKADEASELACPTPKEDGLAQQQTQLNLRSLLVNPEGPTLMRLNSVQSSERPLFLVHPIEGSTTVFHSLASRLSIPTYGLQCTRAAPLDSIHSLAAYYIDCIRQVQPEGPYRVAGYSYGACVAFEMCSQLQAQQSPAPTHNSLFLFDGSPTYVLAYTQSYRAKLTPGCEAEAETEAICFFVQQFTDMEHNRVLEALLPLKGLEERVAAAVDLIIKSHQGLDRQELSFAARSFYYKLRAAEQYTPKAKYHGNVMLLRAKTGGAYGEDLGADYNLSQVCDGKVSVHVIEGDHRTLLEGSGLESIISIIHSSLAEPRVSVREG

CC(C)COC(=O)CCCCC(=O)OCC(C)C
inactive: [1] | [2] | [3] | [4]

CCCCCCCCCC[N+](C)(C)[O-]
active: [10] 3.86 µM
inactive: all other assays above

Nc1nc(=S)c2[nH]cnc2[nH]1
inactive: [3]
active: [1] 3.1 µM | [2] 9.16 µM | [4] 6.05 µM

CCc1nc(N)nc(N)c1-c1ccc(Cl)cc1
inactive: [1] | [2] | [3]
active: [4] 70.2 µM

CC(=O)[C@@]1(O)CC[C@H]2[C@@H]3CCC4=CC(=O)CC[C@]4(C)[C@H]3CC[C@@]21C
active: [6] 1.12 µM | [7] 14.9 µM | [10] 42.6 µM | [2] 50 µM
inactive: [5] | [1] | [3] | [4]

Nc1nc(Cl)nc2c1ncn2[C@H]1C[C@H](O)[C@@H](CO)O1
active: [5] 5.64 µM | [7] 0.201 µM | [10] 0.128 µM | [1] 0.209 µM | [2] 1.59 µM | [4] 0.168 µM
inactive: [6] | [3]

COc1ccc(C(=O)Nc2nc3ccccc3c(NCc3ccccc3)c2C#N)cc1
active: [5] 3.33 µM | [7] 3.01 µM | [10] 1.49 µM | [2] 10.3 µM | [4] 26.3 µM
inactive: all other assays above

NCCOCCOCCN
inactive: [1] | [2] | [3] | [4]

CC1=C(C)S(=O)(=O)CCS1(=O)=O
active: [10] 1.03 µM | [1] 76.8 µM | [2] 81.6 µM | [4] 85.4 µM
inactive: all other assays above

CCc1cc(C2=C(C(=O)O)N(c3ccccc3C(F)(F)F)S(=O)(=O)c3ccccc32)cc2c1OCO2
active: [1] 50 µM
inactive: [2] | [3] | [4]

S=c1[nH]c2ccccc2s1
not listed: [8] | [9]
inactive: all other assays above

O=C(Oc1ccccc1)c1cccc(C(=O)Oc2ccccc2)c1
active: [5] 72.7 µM
not listed: [8] | [9]
inactive: all other assays above

CCC(C)N(C)C(=O)c1cc2ccccc2c(-c2ccccc2Cl)n1 (stereo unspecified)
active: [10] 3.89 µM
not listed: [5] | [6] | [7]
inactive: all other assays above

Oc1ccc(O)cc1
active: [7] 2.16 µM | [10] 3.17 µM
inactive: all other assays above

CN(C)C(=O)NC1(c2ccccc2)CCN(CCC[C@]2(c3ccc(Cl)c(Cl)c3)CCCN(C(=O)c3ccccc3)C2)CC1
active: [2] 16.5 µM | [4] 18.4 µM
inactive: all other assays above

CC(COCC(C)OC(=O)c1ccccc1)OC(=O)c1ccccc1 (stereo unspecified)
inactive: [6] | [7] | [1] | [2] | [3] | [4]

O=C1c2c(O)cccc2Cc2cccc(O)c21
not listed: [8] | [9]
inactive: all other assays above

O=C1NC(=O)C(c2ccccc2)(c2ccccc2)N1
active: [5] 10.4 µM | [6] 26.6 µM
not listed: [8] | [9]
inactive: all other assays above

CC(C)(O)c1ccc(CNC(=O)c2cccnc2Oc2ccc(F)cc2)cc1
active: [6] 64.9 µM
not listed: [8] | [9]
inactive: all other assays above

CCCCc1nc2cccnc2n1Cc1ccc(-c2ccccc2-c2nnn[nH]2)cc1
active: [7] 10.1 µM | [10] 9.12 µM | [2] 50 µM
inactive: all other assays above

Cc1c(C)c2c(c(C)c1O)CCC(C)(COc1ccc(CC3SC(=O)NC3=O)cc1)O2 (stereo unspecified)
inactive: [8] | [9] | [10] | [1] | [2] | [4]

O=C(O)CN(CC(=O)O)CC(=O)O
not listed: [8] | [9]
inactive: all other assays above

CC(C)NCC(O)c1ccc(O)c(O)c1 (stereo unspecified)
active: [2] 0.219 µM | [4] 0.148 µM
inactive: [1] | [3]

COC(=O)[C@H]1[C@H]2C[C@@H]3c4[nH]c5cc(OC)ccc5c4CCN3C[C@H]2C[C@@H](OC(=O)c2cc(OC)c(OC)c(OC)c2)[C@@H]1OC
inactive: [1] | [4]
active: [2] 28.1 µM | [3] 14.9 µM
